# PubChem BioAssay (NCATS)
# “And” between values parts separate entries of the source, which are not always exact repeats. Identical values can stand only once. Inconclusive results are not listed. The source made the active and inactive calls. Unless noted, calls come from the whole dose curve; as a rule, active = well fitted curve in the direction sought with a large enough effect; inconclusive = small, poorly fitted or top-dose-only effect, or another doubt; inactive = no such curve, though single readings can be large; an effect the other way counts as inactive or inconclusive.
# Legend:
# [1] = molecular target: Arylsulfatase A (Homo sapiens) (UniProt P15289); assay: qHTS screen for enhancers of Arylsulfatase A (ASA1): LOPAC Validation Assay (AID 720538); conditions: outcome: dose series up to 57.5 µM
# Outline: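 First, ASA-I179S fibroblasts from an MLD patient adhered for 6 hrs. Next, compounds were added for 48h. Then pNCS substrate (0.5mM final) with lysis buffer reacted 14h at room temperature before NaOH stop and fluorescence measurement.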
# [2] = qHTS for compounds that reverse cellular toxicity of Amyloid beta (A-beta) peptide in yeast: LOPAC Validation Assay (AID 720559);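 note: plate controls were DMSO for no effect and equimolar ferric chloride plus clioquinol rescue for full effect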
# Outline: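 Activity is expressed relative to DMSO and an equimolar ferric chloride/clioquinol mix. Compounds were pinned into medium with A-beta-expressing yeast, grown 48 hr at 30 C, then read by absorbance at 600 nm.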
# [3] = qHTS for Activators of Parkin Expression: LOPAC Validation Assay (NLuc Reporter) (AID 720572;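 note: 0% = DMSO and 100% = positive control compound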)
# Outline: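 Neuronal line stably carrying a FLuc/NLuc coincidence reporter under the Parkin promoter, seeded 24 h, then dosed in 7-point series for 24 h at 37 C. NLuc luminescence read after FLuc; normalized to DMSO and positive control (100%).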
# [4] = qHTS for Activators of Parkin Expression: LOPAC Validation Assay (FLuc Reporter) (AID 720573;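 note: 0% = DMSO and 100% = positive control compounds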)
# Outline: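 A neuronal cell line harbouring FLuc and NLuc reporters behind the Parkin promoter was exposed to compounds for 24 h. Firefly luciferase signal, measured after 10 min with detection reagent, was scaled to DMSO and positive-control wells.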
# [5] = molecular target: T1, Hexokinase-4 (Homo sapiens) + Glucokinase regulatory protein (Homo sapiens) (UniProt P35557+Q14397); assay: qHTS assay for inhibitors of recombinant human GCK-GKRP interaction: Diaphorase-coupled assay (AID 743205)
# Outline: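 Inhibitors of the GCK–GKRP complex relieve GKRP suppression of GCK, detected through a G6PDH–diaphorase cascade reducing resazurin. Human GST-GCK and FLAG-GKRP are used at 10 nM with 5 mM glucose and 0.4 mM ATP.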
# [6] = qHTS Assay for Identifying Gametocytocidal Compounds (AID 743244); note: potency is the fitted concentration of half-maximal effect;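 for max response: % is set by controls: 0 for no effect and ±100 for the full control effect; actives lower the fluorescent signal which means gametocytes are killed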; conditions: P. falciparum 3D7 stage III-V gametocytes, alamarBlue, 72 h; max response: stronger effect = lower value
# Outline: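 In this qHTS viability screen, late-stage 3D7 gametocytes are incubated with compound for 72 h, then with alamarBlue for 24 h; reduced resorufin fluorescence marks killing.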
# [7] = qHTS profiling for inhibitors of Plasmodium falciparum (3D7) proliferation (AID 743322; call rule not given here;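 note: infected erythrocytes exposed to compound for 72 h before lysis; 100% = DMSO vehicle wells and 0% = 0.29 µM artemisinin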); conditions: P. falciparum 3D7 proliferation; at 28.7 µM (top of the series) unless noted
# Outline: (§1)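 Erythrocytes infected with P. falciparum (0.3% parasitemia, 2.5% hematocrit) incubated with compounds 72 h at 37 C, 5% CO2. Lysis with saponin/Triton buffer containing SYBR Green I, overnight at room temperature in the dark; DNA fluorescence (485/535 nm) normalised to 0.29 uM artemisinin and DMSO.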
# [8] = qHTS profiling for inhibitors of Plasmodium falciparum (DD2) proliferation (AID 743323; call rule not given here); conditions: lower = more inhibition; at 28.7 µM (top of the series) unless noted
# Outline: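 P. falciparum Dd2-infected erythrocytes (0.3% parasitemia, 2.5% hematocrit) exposed 72 h at 37 C, 5% CO2. Lysis with SYBR Green, overnight at room temperature, fluorescence 485/535 nm; normalized to 0.29 uM artemisinin and DMSO.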
# [9] = qHTS profiling for inhibitors of Plasmodium falciparum (HB3) proliferation (AID 743324); conditions: Plasmodium falciparum HB3 blood-stage proliferation; at 28.7 µM (top of the series) unless noted;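 note: 100% = DMSO vehicle wells and 0% = artemisinin-treated control wells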
# Outline: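 P. falciparum HB3 grown in erythrocytes (0.3% parasitemia, 2.5% hematocrit final) with compound for 72 h at 37 C, 5% CO2. Parasite DNA detected by SYBR Green after saponin/triton lysis overnight; normalized to 0.29 uM artemisinin and DMSO.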
# [10] = qHTS profiling of the MIPE4 collection as inhibitors of Plasmodium falciparum (3D7) proliferation (AID 743344; call rule not given here;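 note: scaled between DMSO vehicle wells and 0.29 µM artemisinin as full inhibition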); conditions: P. falciparum 3D7 in erythrocytes, SYBR Green DNA fluorescence, 72 h; at 28.5 µM (top of the series) unless noted
# Outline: as §1
# [11] = qHTS profiling of the MIPE4 collection as inhibitors of Plasmodium falciparum (DD2) proliferation (AID 743345; call rule not given here); conditions: P. falciparum Dd2 in erythrocytes, SYBR Green DNA, 72 h; at 28.5 µM (top of the series) unless noted
# Outline: as §1
# [12] = qHTS profiling of the MIPE4 collection as inhibitors of Plasmodium falciparum (DD2) proliferation (Rep 2) (AID 743346; call rule not given here); conditions: P. falciparum Dd2 in erythrocytes, SYBR Green DNA, 72 h; at 28.5 µM (top of the series) unless noted
# Outline: as §1
# [13] = qHTS profiling of the MIPE4 collection as inhibitors of Plasmodium falciparum (HB3) proliferation (AID 743347; call rule not given here;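 note: plate controls were DMSO vehicle wells for no effect and artemisinin wells for full effect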); conditions: P. falciparum HB3 in erythrocytes, SYBR Green DNA, 72 h; at 28.5 µM (top of the series) unless noted
# Outline: as §1
# [14] = molecular target: T1, Hexokinase-4 (Homo sapiens) + Glucokinase regulatory protein (Homo sapiens); assay: qHTS assay for inhibitors of recombinant human GCK-GKRP interaction: HTRF assay (AID 743207);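 note: 0% = DMSO with GCK present and -100% = DMSO wells lacking GCK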
# Outline: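 Steps: dispense GCK–GKRP complex (5 nM each, GST- and FLAG-tagged) with 2 uM S6P; pin in compounds; add XL665/Eu-cryptate-labelled antibodies; incubate 60 min at room temperature; read time-resolved FRET at 665 and 615 nm.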
# [15] = qHTS assay for small molecule agonists of the antioxidant response element (ARE) signaling pathway measured by Nrf2-dependant transcriptional activity (AID 720636; active = well fitted curve in the direction sought with a large enough effect in the repeat runs; an effect the other way counts as inactive or inconclusive;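 note: HepG2 cells with an ARE-driven luciferase reporter; % of control where 0% means no effect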)
# Outline: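 Nrf2-dependent transcription is measured in ARE-luc HepG2 cells: compound is applied for 16 hr at 37 C after a 6 hr attachment period, and luciferase activity is quantified by luminescence using ONE-Glo.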
# [16] = molecular target: T1, Hexokinase-4 (Homo sapiens) + Glucokinase regulatory protein (Homo sapiens); assay: qHTS assay for inhibitors of recombinant human GCK-GKRP interaction: ADP-Glo assay (AID 743206);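 note: plate controls were DMSO plus enzyme for no effect and no enzyme for full effect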
# Outline: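 GST-GCK and FLAG-GKRP (15 nM each in the dispensed mix, with 2 uM S6P) react with 0.4 mM ATP and 5 mM glucose (final) in Hepes pH 7.6 for 60 min at room temperature. ADP is measured by ADP-Glo luminescence.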
# [17] = qHTS assay for cell viability of HEK293 cells (AID 743288); conditions: ATP luminescence (CellTiter-Glo), 18 h; max response: stronger effect = lower value; note: % is set by controls: 0 for no effect and ±100 for the full control effect; nearly all actives have a fitted effect of over 50% in size
# Outline: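 The Tox21 protocol used parental HEK293 cells treated for 18 h at 37 C with compounds delivered by pintool; ATP-coupled luminescence after 30 min at room temperature gave viability.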
# [18] = qHTS assay for cell viability of the p53RE-bla HCT-116 cell line (AID 743292); note: % is set by controls: 0 for no effect and ±100 for the full control effect; nearly all actives have a fitted effect of over 55% in size
# Outline: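 ATP-based luminescence, 16 h compound exposure at 37 C, p53RE-bla HCT-116 cells at 4,000/well.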
# [19] = Cell Proliferation Assay Versus the ED40515 IL2 Independent ATL cell lines (AID 1053194; calls by dose curve); conditions: ED40515 IL2-independent ATL cells
# Outline: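 Log-phase ED40515 cells grown without IL-2, 1000 cells/well in phenol red-free RPMI with 5% FBS, exposed to drugs 48 h at 37C. Viability read as CellTiter-Glo luminescence after 15 min at RT; DMSO and 9.2 uM bortezomib as controls.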
# T1 sequence (P35557 whole entry, looked up): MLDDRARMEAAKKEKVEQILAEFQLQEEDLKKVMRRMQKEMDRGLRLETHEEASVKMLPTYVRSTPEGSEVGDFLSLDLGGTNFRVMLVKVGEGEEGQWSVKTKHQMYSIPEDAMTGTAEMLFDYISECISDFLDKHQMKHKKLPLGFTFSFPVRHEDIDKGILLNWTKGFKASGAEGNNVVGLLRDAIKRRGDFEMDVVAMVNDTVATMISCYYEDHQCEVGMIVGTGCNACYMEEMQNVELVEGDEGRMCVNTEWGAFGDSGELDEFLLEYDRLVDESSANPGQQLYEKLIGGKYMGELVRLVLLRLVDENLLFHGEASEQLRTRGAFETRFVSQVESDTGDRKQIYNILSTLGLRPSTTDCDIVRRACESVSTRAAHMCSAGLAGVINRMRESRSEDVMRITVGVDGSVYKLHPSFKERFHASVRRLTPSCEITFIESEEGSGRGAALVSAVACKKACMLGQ
# T1 sequence (Q14397 whole entry, looked up): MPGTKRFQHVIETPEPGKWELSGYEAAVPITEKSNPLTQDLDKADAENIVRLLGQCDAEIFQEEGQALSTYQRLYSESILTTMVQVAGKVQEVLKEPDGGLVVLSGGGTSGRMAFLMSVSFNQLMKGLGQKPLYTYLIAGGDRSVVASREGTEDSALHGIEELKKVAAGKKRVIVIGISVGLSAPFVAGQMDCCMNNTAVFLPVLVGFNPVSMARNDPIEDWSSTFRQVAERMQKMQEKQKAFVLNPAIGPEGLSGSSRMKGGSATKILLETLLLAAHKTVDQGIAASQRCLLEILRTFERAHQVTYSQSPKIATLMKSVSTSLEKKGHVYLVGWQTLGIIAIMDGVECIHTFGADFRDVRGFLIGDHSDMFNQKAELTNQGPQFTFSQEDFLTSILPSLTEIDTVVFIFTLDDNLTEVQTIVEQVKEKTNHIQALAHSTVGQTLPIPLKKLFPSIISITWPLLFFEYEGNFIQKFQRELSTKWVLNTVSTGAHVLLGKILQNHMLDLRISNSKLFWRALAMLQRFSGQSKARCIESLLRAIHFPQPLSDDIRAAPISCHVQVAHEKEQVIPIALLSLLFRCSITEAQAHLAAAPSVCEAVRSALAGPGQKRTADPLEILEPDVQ
# Chain of Arylsulfatase A (Homo sapiens) (P15289 whole entry, looked up): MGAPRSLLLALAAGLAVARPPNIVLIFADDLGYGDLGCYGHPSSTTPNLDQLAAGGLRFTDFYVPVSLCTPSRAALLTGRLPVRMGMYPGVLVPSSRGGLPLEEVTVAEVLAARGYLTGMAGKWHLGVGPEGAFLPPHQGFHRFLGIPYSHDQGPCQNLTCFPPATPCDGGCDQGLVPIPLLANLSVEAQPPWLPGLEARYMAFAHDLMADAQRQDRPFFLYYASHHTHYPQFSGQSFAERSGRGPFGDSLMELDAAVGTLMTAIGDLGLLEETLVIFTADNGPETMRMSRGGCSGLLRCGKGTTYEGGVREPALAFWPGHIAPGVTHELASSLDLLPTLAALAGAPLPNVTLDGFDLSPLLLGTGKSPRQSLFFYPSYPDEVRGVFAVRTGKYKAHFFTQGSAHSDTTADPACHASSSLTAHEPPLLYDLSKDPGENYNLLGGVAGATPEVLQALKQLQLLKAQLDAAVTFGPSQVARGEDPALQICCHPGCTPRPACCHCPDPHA
Compound,outcome [1],outcome [2],Potency [3],outcome [4],outcome [5],max response [6],remaining parasite growth % (stronger effect = lower value) [7],"activity, percent of control [8]","remaining proliferation (% of control), lower = more inhibition [9] [%]","parasite growth, % of DMSO control [10]","parasite growth remaining, % of DMSO control (lower = more inhibition) [11]","parasite growth, % of control (lower = inhibition) [12]","growth, % of control [13]",outcome [14],outcome [15],outcome [16],max response [17],Potency [18],Potency [6],Potency [19]
CC(C)C[C@H](NC(=O)[C@@H](O)[C@H](N)Cc1ccccc1)C(=O)O,inactive,inactive,inactive,inactive,inactive,-20.9% (inactive) and 9.59% (inactive),2.82%,6.99%,5.96,7.87%,10.1%,16%,6.17%,,,,,,,
CCCCNc1cc(C(=O)O)cc(S(N)(=O)=O)c1Oc1ccccc1,inactive,inactive,inactive,inactive,inactive,-3.91% (inactive) and 1.19% (inactive),,,,87.9%,99.3%,102%,84%,,,,,,,
CCOC(=O)C1=C[C@]2(CC)CCCN3CCc4c(n1c1ccccc41)[C@@H]32,inactive,inactive,inactive,inactive,inactive,-1.66% (inactive),,,,5.46% and 17.8%,8.67% and 83.7%,35.2% and 34.2%,10% and 13.6%,inactive,,,,,,
O=C1CCC(N2C(=O)c3ccccc3C2=O)C(=O)N1 (centres undefined),inactive; inhibitor; fitted 0.0301 uM,inactive,inactive,inactive,inactive,18.1% (inactive) and 27% (inactive),,,,93.4%,88.8%,142%,114%,inactive,inactive,inactive,-7.06% (inactive),inactive,,
NCCCC(N)(C(=O)O)C(F)F (centres undefined),inactive,inactive,inactive,inactive,inactive,5.66% (inactive) and 8.03% (inactive),,,,98%,95.9%,157%,107%,,,,,,,
O=c1n(CCCN2CCN(c3cccc(Cl)c3)CC2)nc2ccccn12,inactive,inactive,inactive,inactive,inactive,8.61% (inactive) and 11.5% (inactive),,,,60.5%,82.9%,72.8%,92.5%,,,,,,,
OC(CN1CCC(Cc2ccc(F)cc2)CC1)c1ccc(Cl)cc1 (centres undefined),inactive,inactive,inactive,inactive,inactive,,1.14% and 5.06%,1.06% and 4.92%,,9.22%,8.62%,19.9%,46.6%,,,,,,7.43 µM (active),
O=C1CCc2cc(OCCCCc3nnnn3C3CCCCC3)ccc2N1,inactive,inactive,inactive,inactive,inactive,16.8% (inactive) and 6.18% (inactive),,,,90.8%,99.1%,115%,104%,,,,,,,
CC(C[N+](C)(C)C)OC(N)=O (centres undefined),inactive,inactive,inactive,inactive,inactive,11.1% (inactive),,,,102%,101%,96.7%,69.1%,,,,,,,
Cc1cnc(NC(=O)C2=C(O)c3ccccc3S(=O)(=O)N2C)s1,inactive,inactive,,inactive,inactive,4.3% (inactive) and 13.2% (inactive) and 16.1% (inactive),,,,39%,86.7%,61.9%,78.1%,inactive,,,,,,
O=C(Nc1nc2ccccc2n1CCN1CCOCC1)c1cccc([N+](=O)[O-])c1,inactive,inactive,inactive,,inactive,,,,,,,17.9%,,,,,,,,
Cc1[nH]c(=O)c(C#N)cc1-c1ccncc1,inactive; inhibitor; fitted 5.3582 uM,inactive,inactive,inactive,inactive,-5.95% (inactive) and 11% (inactive) and 13.2% (inactive),,,,15.2%,14.6%,36.4%,9.94%,,inactive,,7.32% (inactive),inactive,,
CCCn1c(=O)c2[nH]c(C34CC5CC3C[C@@H](C5)C4)nc2n(CCC)c1=O,,,,,,25.8% (inactive),89.8%,85.1%,59.4,16.5%,77.4%,17.3%,5.74%,,,,,,,18.7 µM (active)
Nc1ccc(S(=O)(=O)Nc2ccnn2-c2ccccc2)cc1,inactive,inactive,inactive,inactive,inactive,9.56% (inactive) and 18.4% (inactive),,,,93.3%,103%,86.8%,94.4%,,,,,,,
CN1CCN(CCCN2c3ccccc3Sc3ccc(C(F)(F)F)cc32)CC1,inactive,inactive,inactive,inactive,inactive,,,,,108%,97.5%,101%,83%,,,,,,3.16 µM (active),
CNC[C@H](O)c1cccc(O)c1,inactive,inactive,inactive,inactive,inactive,-1.17% (inactive) and 7.6% (inactive),,,,102%,98.1%,94.6%,92.6%,,inactive,,-12.3% (inactive),inactive,,
CCOc1cc(N2CCC(O)CC2)ccc1Nc1ncc2c(n1)N(C)c1ccccc1C(=O)N2C,,,,,,,6.85%,1.46%,-0.346,4.46%,7.18%,5.98%,5.43%,,,,,,,5.26 µM (active)
